For 107 sequences, z-score results are on record in PubChem BioAssay AID1508600 (Functional Genomics Laboratory (NCATS/FGL), 2020).

Among all 53,000 sequences or so, about 3,700 (7%) were called active. This excerpt belongs to a sample that is enriched for actives. Unmarked numbers belong to inactive results.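 How the source made its calls: active means gene knockdowns whose robust z-score for IL-1 alpha signal is at least 2 or at most -2, so actives lie on both sides; inactive means the rest.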

The assay is described as follows: Components of the Cytosolic LPS Sensing Pathway: Gene Identification via Genome-wide siRNA Screen.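 Further: robust z of the log signal after scaling to non-targeting control siRNA wells of the plate.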 The note with it: RAW264.7 macrophages, IL-1a HTRF, actives lie on both sides, screened at 100 nM (by protocol), cells primed 5 h with Pam3CSK4 first. A digest of the protocol:
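Three distinct siRNAs per gene were tested singly at 100 nM in RAW264.7 macrophages. Following Pam3CSK4 priming and 24 hour LipidA transfection, IL-1a secretion was read by HTRF.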
For orientation: TR-FRET usually uses a lanthanide donor and a delayed reading to cut background.
For GGCCAGCUCUCUUUUGCUATT against Cflar, the z-score was 2.5 (active).
For GGCUCACGCUCGUUACCUATT against Nwd1, the z-score is -1.86.
Take GGAGUUCUUCUUCAAUGAGTT against Kcnd3: the z-score was -1.3.
Next, CCGAAAUGUGUGUUUUAAATT against Vapb: 1.57; GGUGGAAUUGAAGAGUUCATT against Rcor3: 0.24.
Next, GCACCAAGUCGUAUAAACATT against Sh3glb1: -0.391.
GCUCGAUAUCACAGAGAUUTT against Ces5a: the z-score is -0.177.
In the case of GGAGCAGUUACAGGAAAUCTT against Cdr2, the z-score was -2.11 (active).
As to GGCAAAACAAAGAAUGAAATT against Prss40, the z-score is -0.38.
Next, GGUUUUGAGCAAAAUUCUATT against Nrd1: 0.985; GCUUUGGCUCAAAGCACGUTT against Mcm3: 1.93.
With CCUCAUAGCCAGUCUUUUUTT against Pafah2, the z-score was -0.553.
For the sequence CCAUAUACCCUCGAUGCCATT against Abhd16b, the z-score was -2.76 (active).
The same measure for “GCAGAUCACUGGAGUAAACTT against Spz1”: -0.381; for CCUGAAAUCCUGUAGCUACTT against Pgap3: 1.35.
Consider CCUGCUUACCAAAGAAUCCTT against Klf11, for which the z-score was -0.884.
With CCUACUCGUAUAAUCUUCUTT against Ago3, the z-score is 0.496.
Next, GGACAAAGUAUUUGUGACCTT against Cd3d: 0.00913.
Next, GGCUGUAAUGAGGACUGAUTT against Ss18l2: 3.25 (active).
The same measure for GGAACCACUGCUUUCAAAATT against Cd36: 0.83; for GGAAAAGUAUCCAUGUCACTT against Impa1: -1.75.
For the sequence GCCUUUAACAGCUCUUAAUTT against Gm4894, the z-score is 0.999.
With GGAGGAAAAUCAGACAGGATT against Olfr1419, the z-score was -0.13.
On to GGGCUAAGUACCAAACUCATT against Ly6e, for which the z-score was -1.71.
Consider UUUGAACAGUCACUCCUCGTT against Ipcef1, for which the z-score was 2.18 (active).
Turning to GGUCCAAUUUUAUAACAGUTT against Dmtf1, the z-score is 0.359.
For GGUGGCAUUAAGGAAAUCATT against Olfr147, the z-score was -0.0185.
GGCUAACUCCUUAAAACCUTT against Aldh18a1: the z-score was -0.372.
The same measure for GCUUGUUCACCCAGUUAUGTT against Hexdc: 1.15; for GGAAACACCUUUGAGGCUCTT against Kndc1: -1.88.
In the case of GCAUAGAAACCAUGCACAUTT against Acot2, the z-score was 3.28 (active).
As for GCUUUCAUAGAAUCUUGGCTT against Rnf24, the z-score was 0.709.
In the case of AUGCCUAUACAAUUCUGUGTT against Olfr1167, the z-score is 0.0339.
Turning to CGUGAUGAGUGAAAAUGAUTT against Cd34, the z-score was -2.12 (active).
In the case of GCCAUGGCAUAAAAACUGGTT against P2rx6, the z-score was -0.329.
The same measure for UCAAACUAGGUGCUGUUGUTT against Olfr584: 0.998; for CCAGAUACCCAUAAUAUCUTT against Mbnl1: -0.604.
As for GAUGUACUUGAUAAAGCCUTT against Ugt2b37, the z-score is 3.68 (active).
Turning to GGUGAUGCCUUAUUUUGAATT against Ap5s1, the z-score was -1.1.
Regarding GGACCUGAAUAAGACUAUUTT against Lgmn, the z-score was -0.429.
For the sequence GGGAAUGGAAGAAUAUUCUTT against Dppa2, the z-score is 1.61.
The same measure for GCGACACCACUGAUGACGATT against Gga2: -0.473; for CCCUAACAUACUGGAGCUATT against Erfe: 3.56 (active).
On to GGAGAUCCCGUCACUAUCUTT against Lrrc61, for which the z-score is -0.439.
The same measure for CGAGAACAGAGGUUUUUAATT against Mxi1: 0.0641; for GCACAUAAAAUGCUCACUGTT against Rgr: -0.084.
Regarding GGUAGUGAAUGAACUCUUUTT against Bcl2l1, the z-score is -1.41.
With GCUACUCUCUAUUGGUUUUTT against Gpr45, the z-score is 2.45 (active).
As to GGAGCAGAACAUUAUCUUCTT against Tnn, the z-score is 0.603.
The same measure for “GGAACAAAGAAGUCAAAGATT against Olfr16”: -0.765; for GGGAAAGCACUCCAACACATT against Frem1: -2.12 (active); for GGAGAAAGUCUUUGUGAACTT against Lipc: -1.1.
Next, GGAUCCAUCCGUCUCUAAGTT against Rprd2: 0.628.
On to GGAGAUUGAAGAGCUCCGATT against Cabp1, for which the z-score is -0.0021.
With CCCUGUAACCAAUAAGAAGTT against Snrpa1, the z-score was -0.401.
As to GGACCUGACCUACUCGUGUTT against Rxrb, the z-score is -0.216.
The same measure for GGAGGAAAGAAGUCCUACATT against Rnase2b: -0.835; for CGGUGAUCAAUCAUUGUAATT against Tas2r113: -2.16 (active); for GGACUUUGAAAAGAGAAUUTT against Polb: -0.213.
Next, GGUAUAUGGACUGGUGGAUTT against Hrh2: 0.41; GGUCAAGGCUGUCAAGUUGTT against Wdr45b: -0.13.
As for GGUUCAAGGAUGAAUUAGATT against Trappc6b, the z-score was -2.03 (active).
With GGAUACAGAGUAUUUCAAGTT against Rtkn, the z-score is -1.01.
Take CCACAGUACGCUGAAAUCCTT against Morf4l1: the z-score was -2.27 (active).
Next, GGGAGAUAUGCAAUGAAUATT against Creb5: -1.34.
Regarding CCAGAUUCUAUAAUAGAGUTT against Gabrp, the z-score is -0.232.
For the sequence “GGUUAAUCUGAGAAUUCUATT against Kcnk1”, the z-score is 0.717.
In the case of CCUAGGUGUCACCAUGAACTT against Ssx9, the z-score is 2.02 (active).
Turning to CCUGAAUGACCUAGGGCCUTT against Adam8, the z-score was 0.286.
In the case of GGAUUUUGUUGACAAUGAUTT against Ncaph, the z-score was -0.0936.
The same measure for GCAAUAGCAGCAACUCUUATT against Dbpht1: -0.369; for CCCUCAUGUUUAGCGAGCATT against Kcnj3: 0.644; for GGGAUCCUUAAUAUUUUGATT against Dazap2: 1.66.
The same measure for GCACUAAAUCCUUUGAUAUTT against Olfr307: 1.08; for GGCGUGUGCAAGAAAAUCGTT against Cacng3: 2.53 (active).
GGACUCGUUCCACUAUCAUTT against Naa20: the z-score was 0.33.
For GGAUUAAAUGGUGGUGGAGTT against Dnajb6, the z-score was -1.1.
For the sequence GGUUCAUCAAACUUGCUUGTT against Olfr1312, the z-score was 0.569.
The same measure for GGAUCUUCGUACUAGAGGCTT against Cenpx: 0.0358; for CCGAGAACUACCUGUGUAATT against Unc119b: 0.266; for GGUAGAGGUGGAAUGUAGCTT against Qprt: 1.36.
The same measure for GGUCGACAUUUUGAAGGAGTT against Fthl17e: -2.63 (active).
In the case of GGAAUUCACAGAUACCGUGTT against Guca1a, the z-score is 0.93.
The same measure for GGAAAAACUCCCUCGGUACTT against Rps11: 0.683.
The same measure for GGCUCAAAGUCCUCAGAGCTT against Atp6v1e1: -2.15 (active).
Next, GGCACAUGAUCCUUAAUUUTT against Pfkfb3: 0.0397.
With GGAGAAAGUGAUUGACAUATT against Lpin2, the z-score was -0.0579.
Consider GGAUCUUCCUCAUCACCCUTT against Ube4a, for which the z-score was 0.657.
For GGUGCUCCACAACACCUAUTT against 2510039O18Rik, the z-score was 2.05 (active).
The same measure for GCUGAAGGCGACAAUGGAUTT against Ak2: -0.0901; for GGGUGGUUAGAACAGCCACTT against Prss16: -1.21.
On to GGAUGAAGACAGUCAAAUGTT against Lypd3, for which the z-score was 0.261.
For the sequence GCACUUUAAAAGAAUCACUTT against Slc2a12, the z-score is 2.11 (active).
For GGAGUCGAAUCUUCUCUAATT against Taco1, the z-score was -1.07.
GCAUUUUCUAGAUGGAAGCTT against Hao1: the z-score was 0.748.
The same measure for GGAUUCGAGUGGUAACAAGTT against Nmral1: 0.617; for “GGGCAAUAAGAUGUACGUUTT against Eomes”: 3.24 (active); for GGCGACAUAUUUUUCAAACTT against Fmn1: -0.506.
On to GGAAGAUGUUAAGAGUUACTT against Slc1a3, for which the z-score was -0.865.
As for GGAAUUUUCUCGAUUUCACTT against Pde6b, the z-score was 1.13.
Turning to GGAAAUCCAUUGUUUAAAGTT against Wt1, the z-score is 2.01 (active).
Next, GCAUUUAAUGGCAUUACUGTT against Otol1: 0.596.
As for CCCAUUCACUCAUCACAUGTT against F630003A18Rik, the z-score is -1.4.
As to GGCUGUCCAACAAGCAGAGTT against Plekhm3, the z-score is 0.163.
Next, GCUUUGCAAUUCACAGGGATT against Scgb1b27: -1.76; GGUGCUAAAGUCAAAAAACTT against Fras1: 0.218; GGGAAUUACAGCACACAAUTT against Treml4: -0.21.
